Among the data in PMC7862700, “An all-to-all approach to the identification of sequence-specific readers for epigenetic DNA modifications on cytosine” are binding signal values, retold here.

What all share (assay): DAPPL (digital affinity profiling via proximity ligation, sequencing); 10 mM Tris-HCl pH 7.5, 50 mM NaCl, 1 mM DTT, 4% glycerol, room temperature, 30 min; GST-TFs on glutathione beads, 16-mer random dsDNA library, 0.1% formaldehyde crosslink after washing; high values mean tight binding
One assay deals with T1, FEV (Homo sapiens, UniProt Q99581 1-238).
T1 sequence: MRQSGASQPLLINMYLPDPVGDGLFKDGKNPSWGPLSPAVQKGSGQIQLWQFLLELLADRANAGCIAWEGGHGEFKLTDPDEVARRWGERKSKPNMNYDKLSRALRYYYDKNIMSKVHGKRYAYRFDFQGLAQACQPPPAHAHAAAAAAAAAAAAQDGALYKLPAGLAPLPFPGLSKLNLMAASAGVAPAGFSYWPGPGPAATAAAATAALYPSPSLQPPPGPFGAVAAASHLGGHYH
Conditions: protein: recombinant; tags: N-terminal GST; dsDNA, one strand shown. The gist of the method:
(§1)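 Binding signal is each hexamer's read frequency for a factor divided by its frequency in the tag-only sample. The factors were GST-fused human transcription factors from yeast, captured on glutathione beads, DNA-barcoded and pooled with that sample. Pools were incubated with 200 nmole of a random double-stranded 16-mer DNA library in Tris/NaCl/DTT/glycerol buffer at room temperature for 30 min, then washed, crosslinked with 0.1% formaldehyde, proximity-ligated with BsaI/T4 ligase (1 h, 37 °C), PCR-amplified and sequenced on an Illumina NextSeq500.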

The target of the next assay is ETV5 (Homo sapiens, UniProt P41161 1-510). Conditions: protein: recombinant; tags: N-terminal GST; dsDNA, one strand shown. In outline: as §1
In the next assay the target is HSF1 (Homo sapiens, UniProt Q00613 1-529). Conditions: protein: recombinant; tags: N-terminal GST; chain copies: 3; dsDNA, one strand shown. The gist of the method:
as §1

In a further assay the target is T2, SPIC (Homo sapiens, UniProt Q8N5J4 1-248).
T2 sequence: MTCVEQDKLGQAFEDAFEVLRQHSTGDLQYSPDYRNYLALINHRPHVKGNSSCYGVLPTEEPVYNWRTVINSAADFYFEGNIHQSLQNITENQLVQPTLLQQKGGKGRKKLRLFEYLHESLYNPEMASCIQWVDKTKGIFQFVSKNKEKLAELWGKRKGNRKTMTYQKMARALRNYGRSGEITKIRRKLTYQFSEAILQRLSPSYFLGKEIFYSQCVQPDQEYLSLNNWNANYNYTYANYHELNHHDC
The conditions noted are these: protein: recombinant; tags: N-terminal GST; dsDNA, one strand shown. In outline: as §1

The target in the next assay is ELF4 (Homo sapiens, UniProt Q99607 1-663). The conditions noted are these: protein: recombinant; tags: N-terminal GST; dsDNA, one strand shown. The gist of the method:
as §1

Another assay has as its target T3, ELK4 (Homo sapiens, UniProt P28324-2 1-405).
T3 sequence: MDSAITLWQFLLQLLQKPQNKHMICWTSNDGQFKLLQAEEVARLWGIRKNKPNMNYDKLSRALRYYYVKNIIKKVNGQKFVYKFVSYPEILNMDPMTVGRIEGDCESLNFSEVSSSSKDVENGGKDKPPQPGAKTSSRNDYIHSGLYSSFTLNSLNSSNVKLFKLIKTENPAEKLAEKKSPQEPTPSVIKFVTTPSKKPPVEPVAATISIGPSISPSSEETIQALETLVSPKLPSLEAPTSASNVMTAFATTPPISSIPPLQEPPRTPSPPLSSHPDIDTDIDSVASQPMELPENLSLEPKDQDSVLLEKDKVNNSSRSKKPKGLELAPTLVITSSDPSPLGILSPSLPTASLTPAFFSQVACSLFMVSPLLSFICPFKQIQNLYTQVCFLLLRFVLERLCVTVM
The conditions noted are these: protein: recombinant; tags: N-terminal GST; dsDNA, one strand shown. In outline:
as §1

The target of the next assay is T4, ETV2 (Homo sapiens, UniProt O00321 1-342).
T4 sequence: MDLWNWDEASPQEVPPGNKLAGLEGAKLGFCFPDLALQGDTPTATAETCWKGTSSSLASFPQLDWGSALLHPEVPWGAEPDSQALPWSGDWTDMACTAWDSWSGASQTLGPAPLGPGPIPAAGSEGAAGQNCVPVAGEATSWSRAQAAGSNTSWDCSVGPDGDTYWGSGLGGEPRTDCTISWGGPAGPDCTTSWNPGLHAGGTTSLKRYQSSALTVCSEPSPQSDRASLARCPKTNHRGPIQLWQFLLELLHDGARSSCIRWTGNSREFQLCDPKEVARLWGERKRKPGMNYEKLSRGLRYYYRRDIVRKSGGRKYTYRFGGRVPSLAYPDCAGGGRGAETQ
The conditions noted are these: protein: recombinant; tags: N-terminal GST; dsDNA, one strand shown. The gist of the method:
as §1

The target in the next assay is T5, ELF3 (Homo sapiens, UniProt P78545 1-371).
T5 sequence: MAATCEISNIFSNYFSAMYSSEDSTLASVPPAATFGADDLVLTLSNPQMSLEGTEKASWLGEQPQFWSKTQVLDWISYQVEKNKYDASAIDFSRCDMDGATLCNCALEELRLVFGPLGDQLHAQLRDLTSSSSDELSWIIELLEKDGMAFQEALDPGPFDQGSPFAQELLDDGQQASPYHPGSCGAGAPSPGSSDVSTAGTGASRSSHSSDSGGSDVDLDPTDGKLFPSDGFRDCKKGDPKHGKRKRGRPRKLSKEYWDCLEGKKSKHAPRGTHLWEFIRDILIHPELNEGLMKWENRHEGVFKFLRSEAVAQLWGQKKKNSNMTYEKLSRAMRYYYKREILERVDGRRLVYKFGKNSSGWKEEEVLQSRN
The conditions noted are these: protein: recombinant; tags: N-terminal GST; dsDNA, one strand shown. The gist of the method: as §1

Another assay addresses CRX (Homo sapiens, UniProt O43186 1-299). Conditions: protein: recombinant; tags: N-terminal GST; dsDNA, one strand shown. In outline: as §1
The target in a further assay is ETV1 (Homo sapiens, UniProt P50549 1-477). Conditions: protein: recombinant; tags: N-terminal GST; dsDNA, one strand shown. In outline:
as §1

The target in another assay is T6, ERF (Homo sapiens, UniProt P50548 1-548).
T6 sequence: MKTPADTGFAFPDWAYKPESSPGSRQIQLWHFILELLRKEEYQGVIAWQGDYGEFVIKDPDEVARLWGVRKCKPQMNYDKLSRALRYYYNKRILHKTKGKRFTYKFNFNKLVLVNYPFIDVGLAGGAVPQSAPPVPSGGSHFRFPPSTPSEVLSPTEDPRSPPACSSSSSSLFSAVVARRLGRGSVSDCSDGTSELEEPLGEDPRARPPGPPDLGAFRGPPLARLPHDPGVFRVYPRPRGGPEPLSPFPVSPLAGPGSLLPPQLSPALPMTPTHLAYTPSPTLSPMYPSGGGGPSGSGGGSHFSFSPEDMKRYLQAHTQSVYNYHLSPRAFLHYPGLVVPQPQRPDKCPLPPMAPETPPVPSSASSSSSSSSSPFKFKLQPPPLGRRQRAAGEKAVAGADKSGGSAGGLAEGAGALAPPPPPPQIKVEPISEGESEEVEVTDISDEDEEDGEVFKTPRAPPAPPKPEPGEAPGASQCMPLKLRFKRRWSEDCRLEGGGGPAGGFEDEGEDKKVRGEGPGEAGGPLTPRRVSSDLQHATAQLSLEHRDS
Conditions: protein: recombinant; tags: N-terminal GST; dsDNA, one strand shown. In outline: as §1

The target in a further assay is T7, ETV3L (Homo sapiens, UniProt Q6ZN32 1-361).
T7 sequence: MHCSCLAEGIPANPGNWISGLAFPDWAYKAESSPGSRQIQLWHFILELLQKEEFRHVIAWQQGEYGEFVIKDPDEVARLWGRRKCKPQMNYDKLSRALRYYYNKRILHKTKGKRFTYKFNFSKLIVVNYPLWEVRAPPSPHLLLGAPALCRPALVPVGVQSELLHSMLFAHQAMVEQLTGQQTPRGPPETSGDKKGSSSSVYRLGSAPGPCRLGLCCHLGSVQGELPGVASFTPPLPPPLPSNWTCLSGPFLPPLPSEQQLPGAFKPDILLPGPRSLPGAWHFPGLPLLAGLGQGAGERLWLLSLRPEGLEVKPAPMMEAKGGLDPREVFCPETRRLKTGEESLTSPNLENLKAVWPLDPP
The conditions noted are these: protein: recombinant; tags: N-terminal GST; dsDNA, one strand shown. The gist of the method:
as §1

For another assay, the target named is T8, ETS2 (Homo sapiens, UniProt P15036 1-469).
T8 sequence: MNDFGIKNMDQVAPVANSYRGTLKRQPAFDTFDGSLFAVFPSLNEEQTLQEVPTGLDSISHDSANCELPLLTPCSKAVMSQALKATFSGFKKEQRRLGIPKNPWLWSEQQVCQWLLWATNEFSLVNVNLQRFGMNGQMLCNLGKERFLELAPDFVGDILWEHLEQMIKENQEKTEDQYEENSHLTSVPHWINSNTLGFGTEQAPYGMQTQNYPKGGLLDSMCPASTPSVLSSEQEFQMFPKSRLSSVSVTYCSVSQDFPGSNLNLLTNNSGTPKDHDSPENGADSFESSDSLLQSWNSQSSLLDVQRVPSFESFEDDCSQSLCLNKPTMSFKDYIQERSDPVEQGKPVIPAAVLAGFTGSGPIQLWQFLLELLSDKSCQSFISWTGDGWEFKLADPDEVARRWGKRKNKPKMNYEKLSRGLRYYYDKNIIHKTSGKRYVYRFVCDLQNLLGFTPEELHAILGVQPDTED
Conditions: protein: recombinant; tags: N-terminal GST; dsDNA, one strand shown. In outline:
as §1

In the next assay the target is T9, SPDEF (Homo sapiens, UniProt O95238 1-335).
T9 sequence: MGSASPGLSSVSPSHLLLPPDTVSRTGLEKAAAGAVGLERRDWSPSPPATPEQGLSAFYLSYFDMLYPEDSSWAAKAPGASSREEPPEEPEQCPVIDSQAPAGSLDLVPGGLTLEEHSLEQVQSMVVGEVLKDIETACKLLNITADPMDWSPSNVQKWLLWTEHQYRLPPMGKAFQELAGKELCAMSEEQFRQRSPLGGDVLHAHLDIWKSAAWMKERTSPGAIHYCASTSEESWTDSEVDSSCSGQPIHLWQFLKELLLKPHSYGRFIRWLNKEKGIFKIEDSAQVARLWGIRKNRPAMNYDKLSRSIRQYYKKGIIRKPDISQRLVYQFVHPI
Conditions: protein: recombinant; tags: N-terminal GST; dsDNA, one strand shown. In outline:
as §1

A further assay deals with T10, ETV7 (Homo sapiens, UniProt Q9Y603 1-341).
T10 sequence: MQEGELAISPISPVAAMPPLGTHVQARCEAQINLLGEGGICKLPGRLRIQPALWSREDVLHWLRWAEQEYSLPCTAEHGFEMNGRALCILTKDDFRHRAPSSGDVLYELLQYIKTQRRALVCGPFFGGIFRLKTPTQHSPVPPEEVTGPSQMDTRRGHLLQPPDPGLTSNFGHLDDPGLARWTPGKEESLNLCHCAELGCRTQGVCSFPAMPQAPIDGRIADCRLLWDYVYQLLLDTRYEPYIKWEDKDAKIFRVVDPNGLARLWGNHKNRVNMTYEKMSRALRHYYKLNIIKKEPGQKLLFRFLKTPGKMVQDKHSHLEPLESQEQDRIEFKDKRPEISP
The conditions noted are these: protein: recombinant; tags: N-terminal GST; dsDNA, one strand shown. In outline: as §1

The target of the next assay is T11, ELF5 (Homo sapiens, UniProt Q9UKW6-2 1-255).
T11 sequence: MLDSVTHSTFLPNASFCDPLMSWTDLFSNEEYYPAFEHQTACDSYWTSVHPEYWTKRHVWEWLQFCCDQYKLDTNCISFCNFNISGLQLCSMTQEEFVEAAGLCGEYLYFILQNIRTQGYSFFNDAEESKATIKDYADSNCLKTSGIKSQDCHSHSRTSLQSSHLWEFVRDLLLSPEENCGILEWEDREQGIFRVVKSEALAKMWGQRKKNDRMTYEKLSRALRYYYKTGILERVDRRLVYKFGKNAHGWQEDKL
Conditions: protein: recombinant; tags: N-terminal GST; dsDNA, one strand shown. In outline:
as §1

The next assay addresses T12, ETV3 (Homo sapiens, UniProt P41162-2 1-143).
T12 sequence: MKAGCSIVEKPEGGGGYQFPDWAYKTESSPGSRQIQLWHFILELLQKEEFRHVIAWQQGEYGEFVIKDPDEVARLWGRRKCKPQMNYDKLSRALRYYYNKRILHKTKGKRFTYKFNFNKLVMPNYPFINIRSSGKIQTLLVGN
The conditions noted are these: protein: recombinant; tags: N-terminal GST; dsDNA, one strand shown. In outline:
as §1

The target of a further assay is ETV6 (Homo sapiens, UniProt P41212 1-452). The conditions noted are these: protein: recombinant; tags: N-terminal GST; dsDNA, one strand shown. In outline:
as §1

Sequence of CRX (O43186 whole entry): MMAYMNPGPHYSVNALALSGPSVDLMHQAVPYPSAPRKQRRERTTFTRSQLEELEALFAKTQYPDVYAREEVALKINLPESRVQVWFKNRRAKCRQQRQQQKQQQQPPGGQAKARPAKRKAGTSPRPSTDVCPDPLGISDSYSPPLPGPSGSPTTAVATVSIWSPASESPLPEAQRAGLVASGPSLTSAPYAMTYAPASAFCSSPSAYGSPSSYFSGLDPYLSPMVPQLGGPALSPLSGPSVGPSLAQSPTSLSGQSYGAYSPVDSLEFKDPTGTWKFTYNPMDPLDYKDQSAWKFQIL
Sequence of ELF4 (Q99607 whole entry): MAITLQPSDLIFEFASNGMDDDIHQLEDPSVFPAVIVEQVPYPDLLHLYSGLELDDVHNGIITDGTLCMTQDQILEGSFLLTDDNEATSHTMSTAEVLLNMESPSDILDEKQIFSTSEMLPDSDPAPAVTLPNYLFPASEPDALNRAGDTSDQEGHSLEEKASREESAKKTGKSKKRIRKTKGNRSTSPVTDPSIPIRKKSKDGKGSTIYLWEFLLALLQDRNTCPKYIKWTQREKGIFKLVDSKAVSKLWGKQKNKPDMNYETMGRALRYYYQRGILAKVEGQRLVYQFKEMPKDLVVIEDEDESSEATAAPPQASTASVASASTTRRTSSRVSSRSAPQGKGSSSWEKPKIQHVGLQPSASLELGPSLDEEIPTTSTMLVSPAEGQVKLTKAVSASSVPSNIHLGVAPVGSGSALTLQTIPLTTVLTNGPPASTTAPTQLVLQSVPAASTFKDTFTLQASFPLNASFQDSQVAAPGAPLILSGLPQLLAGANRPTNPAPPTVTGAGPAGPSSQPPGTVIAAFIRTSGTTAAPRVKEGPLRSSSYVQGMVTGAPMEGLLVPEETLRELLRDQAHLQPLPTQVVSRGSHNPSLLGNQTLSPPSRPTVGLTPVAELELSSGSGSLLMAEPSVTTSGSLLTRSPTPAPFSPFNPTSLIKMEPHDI
Sequence of ETV6 (P41212 whole entry): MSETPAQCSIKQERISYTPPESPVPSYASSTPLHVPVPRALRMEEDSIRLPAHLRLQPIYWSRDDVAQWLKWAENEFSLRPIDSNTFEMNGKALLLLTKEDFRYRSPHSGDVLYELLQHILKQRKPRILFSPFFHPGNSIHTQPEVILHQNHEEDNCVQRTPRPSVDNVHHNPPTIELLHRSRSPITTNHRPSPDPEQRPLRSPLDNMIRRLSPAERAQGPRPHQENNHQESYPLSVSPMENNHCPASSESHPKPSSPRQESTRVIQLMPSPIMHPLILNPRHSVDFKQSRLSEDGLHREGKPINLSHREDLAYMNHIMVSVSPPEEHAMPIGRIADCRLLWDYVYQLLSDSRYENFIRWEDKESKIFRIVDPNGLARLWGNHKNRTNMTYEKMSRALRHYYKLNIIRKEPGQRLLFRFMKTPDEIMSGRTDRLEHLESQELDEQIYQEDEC
Sequence of ETV1 (P50549 whole entry): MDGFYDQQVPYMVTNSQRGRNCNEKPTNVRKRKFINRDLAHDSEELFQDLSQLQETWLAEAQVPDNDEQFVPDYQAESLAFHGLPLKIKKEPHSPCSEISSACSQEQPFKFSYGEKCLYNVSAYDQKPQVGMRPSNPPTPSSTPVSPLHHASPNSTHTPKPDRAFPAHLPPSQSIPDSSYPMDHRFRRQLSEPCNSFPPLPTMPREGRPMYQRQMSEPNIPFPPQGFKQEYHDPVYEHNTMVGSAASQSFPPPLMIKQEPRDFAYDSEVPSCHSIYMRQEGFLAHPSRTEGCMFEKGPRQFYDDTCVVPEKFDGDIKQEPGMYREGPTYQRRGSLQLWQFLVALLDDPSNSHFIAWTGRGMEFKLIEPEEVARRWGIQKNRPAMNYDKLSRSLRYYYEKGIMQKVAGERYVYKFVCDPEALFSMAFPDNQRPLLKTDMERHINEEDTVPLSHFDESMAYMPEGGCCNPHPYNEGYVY
Sequence of HSF1 (Q00613 whole entry): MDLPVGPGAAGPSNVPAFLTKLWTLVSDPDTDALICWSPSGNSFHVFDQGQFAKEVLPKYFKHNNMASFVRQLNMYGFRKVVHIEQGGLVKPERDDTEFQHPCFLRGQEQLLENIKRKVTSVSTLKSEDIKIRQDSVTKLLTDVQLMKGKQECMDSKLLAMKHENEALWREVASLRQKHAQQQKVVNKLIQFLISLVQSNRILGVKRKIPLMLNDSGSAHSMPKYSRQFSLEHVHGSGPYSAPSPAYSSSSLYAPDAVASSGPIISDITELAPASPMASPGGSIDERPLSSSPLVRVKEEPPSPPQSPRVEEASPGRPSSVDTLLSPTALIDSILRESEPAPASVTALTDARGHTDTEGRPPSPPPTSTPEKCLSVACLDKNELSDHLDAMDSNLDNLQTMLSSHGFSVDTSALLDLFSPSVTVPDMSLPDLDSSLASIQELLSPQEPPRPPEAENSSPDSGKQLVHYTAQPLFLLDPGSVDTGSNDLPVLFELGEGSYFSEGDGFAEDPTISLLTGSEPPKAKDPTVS
Sequence of ETV5 (P41161 whole entry): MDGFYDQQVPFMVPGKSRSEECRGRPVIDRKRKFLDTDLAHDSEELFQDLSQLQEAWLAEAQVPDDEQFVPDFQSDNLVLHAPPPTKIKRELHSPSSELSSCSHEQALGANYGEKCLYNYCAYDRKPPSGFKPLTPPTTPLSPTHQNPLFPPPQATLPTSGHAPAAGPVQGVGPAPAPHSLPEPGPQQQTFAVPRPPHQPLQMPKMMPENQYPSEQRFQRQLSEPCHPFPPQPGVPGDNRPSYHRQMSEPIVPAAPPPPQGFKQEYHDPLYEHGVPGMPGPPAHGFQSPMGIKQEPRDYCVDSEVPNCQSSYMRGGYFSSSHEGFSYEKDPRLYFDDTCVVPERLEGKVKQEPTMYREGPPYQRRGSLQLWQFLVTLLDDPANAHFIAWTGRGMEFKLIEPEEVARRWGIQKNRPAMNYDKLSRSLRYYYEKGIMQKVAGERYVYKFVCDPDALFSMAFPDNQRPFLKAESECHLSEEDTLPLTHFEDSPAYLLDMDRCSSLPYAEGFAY

Regarding ATGCAA, the binding signal in the assay with FEV is 1.23 fold enrichment (6-mer frequency, TF over GST control); with ETV5, 1.25 fold enrichment (6-mer frequency, TF over GST control); with HSF1 it was 1.08 fold enrichment (6-mer frequency, TF over GST control); with SPIC, 1.11 fold enrichment (6-mer frequency, TF over GST control); in the assay with ELF4, 1.25 fold enrichment (6-mer frequency, TF over GST control); with ELK4, 1.32 fold enrichment (6-mer frequency, TF over GST control). Further, the binding signal in the assay with ETV2 was 1.26 fold enrichment (6-mer frequency, TF over GST control); in the assay with ELF3 it was 1.36 fold enrichment (6-mer frequency, TF over GST control); in the assay with CRX, 1.07 fold enrichment (6-mer frequency, TF over GST control); in the assay with ETV1 it was 1.26 fold enrichment (6-mer frequency, TF over GST control); with ERF, 1.23 fold enrichment (6-mer frequency, TF over GST control); with ETV3L, 1.26 fold enrichment (6-mer frequency, TF over GST control). For the same sequence, the binding signal with ETS2 was 1.26 fold enrichment (6-mer frequency, TF over GST control); in the assay with SPDEF, 1.3 fold enrichment (6-mer frequency, TF over GST control); in the assay with ETV7, 1.19 fold enrichment (6-mer frequency, TF over GST control); in the assay with ELF5, 1.26 fold enrichment (6-mer frequency, TF over GST control); with ETV3, 1.17 fold enrichment (6-mer frequency, TF over GST control); with ETV6, 1.24 fold enrichment (6-mer frequency, TF over GST control).
